DT40 TDP1 CPT – growth inhibition of DT40 Tdp1-/-;hTDP1 cells with camptothecin (screen for TDP1 inhibitors); chicken DT40 Tdp1-/-;hTDP1 cells + 20 nM CPT, ATP luminescence, 48 h; Potency, µM (series often up to 46.2 µM), for inactives: top-dose activity change, negative = growth inhibition, hits mostly inhibitors; hit rate 12% among 420,000; also: potency is read from the fitted curve at half-maximal effect; nearly all actives have a fitted effect of over 55% in size
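Chicken DT40 Tdp1-/- cells complemented with human TDP1, 400 cells/well, exposed to compounds plus 20 nM camptothecin for at least 48 h at 37 C; viability read as ATP content by CellTiter-Glo luminescence.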
ALOX12 inh – blocks human arachidonate 12S-lipoxygenase; P18054; purified 12hLO, xylenol orange hydroperoxide absorbance; Potency, µM (highest dose often 108 µM), inactives show top-dose activity change, negative = inhibition, usual class: inhibitors; hit rate 1.1% among 580,000; also: potency is read from the fitted curve at half-maximal effect
Target sequence (P18054 whole entry, looked up): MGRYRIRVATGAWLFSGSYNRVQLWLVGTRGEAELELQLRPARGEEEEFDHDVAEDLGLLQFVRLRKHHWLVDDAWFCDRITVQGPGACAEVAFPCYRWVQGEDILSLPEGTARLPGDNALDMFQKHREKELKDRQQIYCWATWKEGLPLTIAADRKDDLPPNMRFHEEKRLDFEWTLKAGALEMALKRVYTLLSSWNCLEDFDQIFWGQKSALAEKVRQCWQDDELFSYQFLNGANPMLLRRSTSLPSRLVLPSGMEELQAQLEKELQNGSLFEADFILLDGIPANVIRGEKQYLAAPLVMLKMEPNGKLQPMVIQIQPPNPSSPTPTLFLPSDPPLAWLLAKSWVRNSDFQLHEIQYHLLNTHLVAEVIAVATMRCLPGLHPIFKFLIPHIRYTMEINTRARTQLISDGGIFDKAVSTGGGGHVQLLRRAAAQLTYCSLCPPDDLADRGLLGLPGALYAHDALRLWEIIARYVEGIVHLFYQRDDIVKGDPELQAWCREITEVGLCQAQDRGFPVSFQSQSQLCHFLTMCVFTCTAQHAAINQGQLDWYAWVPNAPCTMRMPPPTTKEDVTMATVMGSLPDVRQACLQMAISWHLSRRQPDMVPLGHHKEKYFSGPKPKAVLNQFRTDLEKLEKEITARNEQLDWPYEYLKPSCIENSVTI
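Purified human 12hLO (150 nM final) in 25 mM Hepes, 0.01% Triton X-100, pH 7.0 was preincubated 15 min at room temperature with compound. Then 40 uM arachidonic acid was added, 30 min. Hydroperoxide was read by Fe-XO absorbance ratio 573/405 nm.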
HT1080NT lethal – kills 2HG-producing HT-1080-NT fibrosarcoma cells. HT-1080-NT fibrosarcoma viability, CellTiter-Glo ATP luminescence, 48 h. Potency, µM (series often up to 46.1 µM), for inactives: at the highest dose activity, negative = less viability, most hits filed as cytotoxic. hit rate 1.6% among 360,000;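 also: NT is the 2HG producing partner of a matched IDH1 knockdown line; potency is read from the fitted curve at half-maximal effect; 0% = DMSO-treated cells and -100% = media-only wells without cells; nearly all actives have a fitted effect of over 55% in size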
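HT-1080-NT; 750 cells/well; 5% FBS RPMI; 48 h compound, 37 degrees C; CellTiter-Glo luminescence; curve fitting and curve-class assignment.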
IL-1B inflam inh – inhibitors of inflammasome signaling (IL-1 beta secretion); THP-1 LPS/ATP IL-1B secretion, AlphaLISA, 16 h; stronger effect = lower value; activity change, % at 57.5 µM; hit rate 4.7% among 360,000; in the data active = activity change below about -50%; inconclusive = mostly about -30% to -49%
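THP-1 cells pretreated 1 hr with compounds (up to 57.5 uM final), then stimulated with LPS (250 ng/mL final) plus ATP (1.25 mM final); secreted IL-1B measured by AlphaLISA after 16 hr, decreased signal indicating inhibition.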
TDP1 cell noCPT – qHTS for Inhibitors of human tyrosyl-DNA phosphodiesterase 1 (TDP1): qHTS in cells in absence of CPT; DT40 Tdp1-/- hTDP1 cells, no CPT, ATP luminescence, 48 h; Potency, µM (series often up to 46.2 µM), inactives show at the highest dose activity change, negative = growth inhibition, most hits filed as inhibitors; hit rate 15% among 420,000; AID 686978, 2013; also: potency is read from the fitted curve at half-maximal effect; nearly all actives have a fitted effect of over 55% in size
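Chicken DT40 Tdp1-/- cells stably complemented with human TDP1 were seeded at 400 cells/well with DMSO in place of 20 nM camptothecin. After compound pinning, cells grew at least 48 hr at 37 °C; viability read by CellTiter-Glo luminescence.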
HT1080 IDH1KD tx – toxicity to HT-1080 IDH1 knockdown cells (counter line). hit rate 2% among 360,000. AID 686971. Potency, µM (top dose mostly 46.1 µM), without a hit: at the highest dose activity, negative = toxicity, usual class: cytotoxic. HT-1080 IDH1 knockdown viability, ATP luminescence, 48 h;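 also: potency is read from the fitted curve at half-maximal effect; 0% = DMSO wells and -100% = cell-free medium wells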
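% activity derives from luminescence (CellTiter-Glo), normalised to DMSO and no-cell wells. HT-1080-IDH1KD cells, 750/well, had 48 h compound exposure at 37 °C.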
* marks the source's active call; other numbers are inactive results; [ ] = dose if it differs, or a comment. This is one part of a sample in which hits are shown more often than they occur. Unless noted, calls follow the shape of the dose curve; as a rule, active = well fitted curve in the direction sought with a large enough effect; inconclusive = small, poorly fitted or top-dose-only effect, or another doubt; inactive = no such curve, though single readings can be large; an effect the other way counts as inactive or inconclusive. Unless noted, % is scaled to controls: 0 for no effect and ±100 for the full control effect.

`O=C(C1CC=CC1)N1C[C@@H](COc2cccnc2)[C@H](c2ccccn2)C1` gave ALOX12 inh 24.2%.
`COc1ccc(C(=O)N2CCCC(c3nc(-c4cnccn4)no3)CCNC(=O)CC2)cc1` (configuration not stated) gave ALOX12 inh 52.4%.
For O=C1N[C@@H](Cc2ccccc2)COC(=O)[C@H](Cc2ccc(F)cc2)C/C=C\C[C@H]1CC(=O)N(CCO)Cc1ccccc1 the results were DT40 TDP1 CPT 20.6µM*, ALOX12 inh inconclusive, HT1080NT lethal -24.0%, IL-1B inflam inh -25.7, TDP1 cell noCPT 8.2µM* and HT1080 IDH1KD tx inconclusive.
Screening CCN(C(=O)C1CC1)C1CCCCC1 returned ALOX12 inh 19.7%.
O=C(O)c1cc(-c2ccc3c(c2)OCO3)nc2ccc(Br)cc12 was read as DT40 TDP1 CPT -19.7%, ALOX12 inh inconclusive, HT1080NT lethal -21.0%, IL-1B inflam inh 13.9, TDP1 cell noCPT -2.1% and HT1080 IDH1KD tx -6.8%.
`Cc1cc(OCC(=O)NC2CC(C)(C)NC(C)(C)C2)c(C)cc1Br` gave DT40 TDP1 CPT inconclusive, ALOX12 inh -1.1%, HT1080NT lethal -4.4%, IL-1B inflam inh inactive, TDP1 cell noCPT 13µM* and HT1080 IDH1KD tx -24.4%.
`O=C(CSc1nc2c([nH]c3ccccc32)c(=O)n1-c1ccccc1)Nc1ccc(Cl)c(Cl)c1` gave DT40 TDP1 CPT 8.2µM*, ALOX12 inh -27.9% and TDP1 cell noCPT 10.3µM*.
Cc1ccccc1Nc1nc(N)nc(CSc2nc3ccccc3s2)n1 was read as DT40 TDP1 CPT inconclusive, ALOX12 inh -0.9%, HT1080NT lethal 6.9%, IL-1B inflam inh -8.7, TDP1 cell noCPT inconclusive and HT1080 IDH1KD tx 6.1%.
`N#C/C(=C/c1cccc(F)c1)S(=O)(=O)c1ccc(Br)cc1` gave ALOX12 inh 22.4µM*.
For COc1cc(Br)cc(/C=N/NC(=O)Cc2ccccc2)c1O the results were DT40 TDP1 CPT 0.517µM*, ALOX12 inh 12.4%, HT1080NT lethal 18.4µM*, IL-1B inflam inh 99.2, TDP1 cell noCPT 0.461µM* and HT1080 IDH1KD tx 8.2µM*.
CCN1C(=O)[C@H]2[C@@H](c3ccc(-c4ccccc4)cc3)N3CCCC[C@@]3(C(=O)OC)[C@H]2C1=O was read as DT40 TDP1 CPT inconclusive, ALOX12 inh -6.2%, HT1080NT lethal -21.0%, IL-1B inflam inh -5.9, TDP1 cell noCPT 18.4µM* and HT1080 IDH1KD tx -21.7%.
`Cc1ccc(CNC(=O)CCn2ccc3cc(S(=O)(=O)N4CCCC4)ccc32)cc1` gave DT40 TDP1 CPT inconclusive, ALOX12 inh -17.1%, HT1080NT lethal -12.6%, IL-1B inflam inh 12.8, TDP1 cell noCPT inconclusive and HT1080 IDH1KD tx -18.6%.
`CCOc1ccccc1C(=O)N(Cc1cccs1)c1ccc(Cl)cc1` gave DT40 TDP1 CPT 16.4µM*, ALOX12 inh 0.0% and TDP1 cell noCPT 10.3µM*.
For CC1(C)CC(=O)C2=C(C1)OC(=O)CC2c1cccc2ccccc12 (configuration not stated) the results were ALOX12 inh 32.5%.
`COCCCNC(=S)NNC(=S)Nc1ccccc1` gave DT40 TDP1 CPT 10.9%, ALOX12 inh inconclusive, HT1080NT lethal 8.7%, TDP1 cell noCPT -18.4% and HT1080 IDH1KD tx 2.4%.
For COc1ccc(OC)c2nc(-c3ccc4c(c3)OCO4)ccc12 the results were DT40 TDP1 CPT -0.8%, ALOX12 inh inconclusive, HT1080NT lethal -5.5%, IL-1B inflam inh 1.4, TDP1 cell noCPT -30.7% and HT1080 IDH1KD tx -17.1%.
`COC(=O)C1=C(C)N(c2cc(Cl)cc(Cl)c2)C(=O)C1` gave DT40 TDP1 CPT 7.31µM*, ALOX12 inh inconclusive, HT1080NT lethal 20.6µM*, IL-1B inflam inh -27.0, TDP1 cell noCPT 8.2µM* and HT1080 IDH1KD tx inconclusive.
Screening O=C(NCC(c1cccs1)N1CCOCC1)c1ccc(Cl)c(S(=O)(=O)N2CCOCC2)c1 (configuration not stated) returned DT40 TDP1 CPT -9.1%, ALOX12 inh 9.6%, HT1080NT lethal 17.3%, IL-1B inflam inh 52.4, TDP1 cell noCPT -25.4% and HT1080 IDH1KD tx 15.3%.
Screening C=CCN1CCN(C(=O)CCC[C@H]2NC[C@@H]3C[C@H]2CN(Cc2ccccc2)C3)CC1 returned ALOX12 inh 5.62µM*.
For O=C(COC(=O)CNC(=O)c1sc2ccccc2c1Cl)Nc1c(Cl)cc(Cl)cc1Cl the results were DT40 TDP1 CPT 1.8%, ALOX12 inh -12.4%, HT1080NT lethal 16.1%, IL-1B inflam inh 0.3, TDP1 cell noCPT -15.8% and HT1080 IDH1KD tx inconclusive.
`Cc1ccc(OCC(=O)NCCCNC(=O)c2ccncc2)cc1C` gave DT40 TDP1 CPT 1.6%, ALOX12 inh -25.6%, HT1080NT lethal -10.1%, IL-1B inflam inh 21.4, TDP1 cell noCPT -13.4% and HT1080 IDH1KD tx 3.6%.
O=C([C@@H]1C[C@H](F)CN1C(=O)NC1CCCC1)N1CCc2ccccc2C1 was read as ALOX12 inh 15.1%.
For CC(=O)N1CCN(C(=O)Cn2ccc3ccccc32)CC1 the results were ALOX12 inh -23.8%.
Screening Cc1c(Cc2ccccc2)c(=O)oc2cc3c(cc12)CCC1(CCCCC1)O3 returned ALOX12 inh -17.5%.
`COc1ccc(C(CC(=O)Nc2cc(OC)cc(OC)c2)n2cccc2)cc1` (configuration not stated) gave DT40 TDP1 CPT inconclusive, ALOX12 inh 2.8%, HT1080NT lethal -15.4%, IL-1B inflam inh -16.5, TDP1 cell noCPT inconclusive and HT1080 IDH1KD tx -0.7%.
Screening O=[N+]([O-])c1cc(S(=O)(=O)c2ccc(N3CCCCC3)c([N+](=O)[O-])c2)ccc1N1CCCCC1 returned DT40 TDP1 CPT inconclusive, ALOX12 inh -6.0%, HT1080NT lethal -3.4%, IL-1B inflam inh -7.6, TDP1 cell noCPT 20.6µM* and HT1080 IDH1KD tx 0.0%.
`Cc1noc(C)c1CSc1nc2sc(C)c(C)c2c(=O)n1-c1ccccc1` gave DT40 TDP1 CPT inconclusive, ALOX12 inh 0.0%, HT1080NT lethal -7.9%, IL-1B inflam inh 0.7, TDP1 cell noCPT inconclusive and HT1080 IDH1KD tx -15.3%.
CCCCOc1cccc(C(=O)NNC(=S)NC2CCCCC2)c1 was read as DT40 TDP1 CPT inconclusive, ALOX12 inh 55.8%, HT1080NT lethal -10.1%, IL-1B inflam inh 3.4, TDP1 cell noCPT 16.4µM* and HT1080 IDH1KD tx -13.4%.
COc1cc(-c2cc(C(=O)Nc3ccccc3N3CCOCC3)c3ccccc3n2)cc(OC)c1OC was read as DT40 TDP1 CPT 18.4µM*, ALOX12 inh -18.1%, HT1080NT lethal 0.7%, IL-1B inflam inh -66.9*, TDP1 cell noCPT 20.6µM* and HT1080 IDH1KD tx 8.6%.
CCNC(=O)N1CCC2(CC1)CC(N(C)Cc1ccccc1)CCO2 (configuration not stated) was read as ALOX12 inh 0.1%.

Screening data (PubChem BioAssay)
